# Autofluor counter: counter-screen for toxin protease inhibitors: compound fluorescence. compound autofluorescence counterscreen, microsphere flow cytometry; hits give high values. fluorescence intensity (no concentration beside the values). actives 3.1% (n = 360,000). AID 624483; in the data active = fluorescence intensity above about 16000; inconclusive = no clear call, values can overlap the other calls
# Anthrax LF inh2: inhibitors of Bacillus anthracis lethal factor protease | P15917 | multiplex microsphere protease cleavage assay, LF | inhibition, % at 10 µM | actives 0.12% (n = 360,000) | AID 588501; also: plate controls were buffer without enzyme for full effect and enzyme alone for no effect
# BJeLR lethal: kills HRASV12-expressing BJeLR cells. BJeLR (HRASV12) viability, CellTiter-Glo ATP luminescence, 48 h. inhibition, % (concentration not given with the values). actives 0.17% (n = 300,000); in the data active = inhibition above about 50%; inconclusive = no clear call, values can overlap the other calls
# BoNT A protease: inhibitors of Botulinum neurotoxin A light chain protease | multiplex microsphere protease substrate cleavage, flow cytometry | inhibition, % at 10 µM | actives 0.17% (n = 360,000) | AID 588499; also: plate controls were buffer without enzyme for full effect and enzyme alone for no effect
# BoNT F protease: inhibitors of Botulinum neurotoxin F light chain protease. actives 0.22% (n = 360,000). Multiplex microsphere protease cleavage assay, flow cytometry. AID 588497. inhibition, % at 10 µM; in the data active = inhibition above about 35%, passing the limit was not always enough; inconclusive = no clear call, values can overlap the other calls; also: plate controls were buffer without enzyme for full effect and enzyme alone for no effect
# The depositor's hits bear a star; ? = inconclusive; nt = not tested or not shown; + = active, no number. Only some compounds are listed: those with a hit (about 3.5% of all), similar ones and a draw of the others. Rule as the data show it, unless noted: active = inhibition above about 30%; inconclusive = no clear call, values can overlap the other calls; inactive = below that.
SMILES,Autofluor counter,Anthrax LF inh2,BJeLR lethal,BoNT A protease,BoNT F protease
CCC(=O)Nc1nnc(SCc2ccccc2F)s1,3801,-1.5,nt,-0.1,-9.9
CN(C)c1nc(OCCNC(=O)COc2ccc(Cl)cc2Cl)nc(N(C)C)n1,22763*,-2.5,-4.4,-0.2,0.1
CCn1c(=O)cc(NC2=NCC(C)CN2c2cccc(Cl)c2)n(C)c1=O (stereo not drawn),19894*,-8.5,-0.4,?,2.0
Cn1c(CO)cnc1SCc1c(Cl)cccc1Cl,22193*,-1.3,-1.4,?,-1.2
Cc1c(Br)c([N+](=O)[O-])nn1C(C)C(=O)NCc1cccnc1 (stereo not drawn),20382*,-7.5,-11.0,-1.3,-0.2
Cc1cc(C)c2c(CCl)cc(=O)oc2c1,nt,nt,55.7*,nt,nt
COc1cc(C(=O)OCC(=O)NC2CCCC2)cc(NC(=O)c2ccco2)c1OC,20665*,-6.5,nt,-1.2,-5.7
CCOC(=O)C1CCN(C(=O)c2sc3nc(C)nc(N4CCC(C)CC4)c3c2C)CC1,21764*,-1.4,-19.5,-3.0,-4.0
CCOc1ccc2ccccc2c1C(=O)N1CCN(c2ccccc2)CC1,21404*,1.2,10.0,5.6,5.8
COc1ccc(CNC(=O)c2sc(=O)n(Cc3ccccc3OC)c2C)cc1,3972,-8.5,nt,-0.7,-2.8
COCCNCC(=O)Nc1ccc(OC(F)(F)F)cc1,4543,5.6,-6.4,-0.3,4.2
CN(C)c1ccc(/C=C/c2ccc3c4ccccc4ccc3[n+]2-c2ccccc2)cc1,1663,-62.2,nt,62.4*,+
CCOc1ccc(-c2cn[nH]c2N)cc1,23738*,0.0,-3.3,-0.5,-4.1
O=[N+]([O-])c1ccc(N2CCOCC2)cc1N1CCCCC1,4284,-4.2,-3.6,-0.4,-4.4
O=C(O)C1(Cc2nc3ccccc3[nH]2)CCCC1,2927,1.6,-4.9,-1.9,9.9
Cc1cccc(-c2noc(CCC(=O)N3CCN(c4cc(C)ccc4C)CC3)n2)c1,3651,-0.3,nt,-0.1,-1.9
CCOC(=O)C1CCC2(CC1)C(C#N)=C(N)Oc1n[nH]c(C)c12 (stereo not drawn),20477*,1.1,-10.3,-2.4,-3.0
CCOC(=O)[C@]12CCCC=C1N(Cc1ccco1)C(=O)[C@H](CC(=O)NCCc1ccccc1OC)C2,5861,-7.7,nt,0.4,-5.9
CCOc1ccccc1N(CC(=O)NC(C)(C)C)C(=O)Cn1nnc(-c2ccc(C)o2)n1,15092,-13.4,-7.5,?,21.5
O=C1NC[C@H](CCCCN2CCN(CC3CCCCC3)C(=O)C2=O)N(CC2CCCCC2)C1=O,5191,-8.2,nt,1.1,5.2
CCC(CC)C(=O)Nc1ccc(C(=O)Nc2cc(C)on2)cc1,4264,-4.2,8.1,-0.4,-3.3
CC(=O)C1C(c2ccc3ncccc3c2)NC(=O)NC1(O)C(F)(F)F (stereo not drawn),22750*,-1.7,-8.7,-2.0,0.3
CCOc1ccc(S(=O)(=O)NCc2cccs2)cc1,11352,-3.1,-10.0,0.4,-3.3
CC1(C)Cc2ccccc2C(N/N=C/c2ccc(Cl)cc2)=N1,2451,-3.8,-1.7,-0.9,1.1
COCCn1c(-c2ccc(OC)cc2)c(-c2ccc(OC)cc2)oc1=O,3816,4.6,0.0,-5.1,4.6
SMILES,Autofluor counter,Anthrax LF inh2,BJeLR lethal,BoNT A protease,BoNT F protease
COc1ccc(CCNc2nc(Cl)nc(NC(C)(C)CO)n2)cc1OC,4070,-3.8,-30.3,-1.1,?
N#C/C(=C\c1ccc(N2CCOCC2)o1)c1nc2ccccc2[nH]1,11443,-4.1,3.1,-17.0,102.0*
CCN(CCNC(=O)Nc1ccc(Cl)cc1)c1ccccc1,2520,-3.1,-3.3,0.1,-3.4
CCN(CC)c1ccc(NC(=O)Nc2cccc(C(C)=O)c2)cc1,19762*,-9.5,2.4,4.7,-13.2
CCOC(=O)c1nc(C)[nH]c1C(=O)OCC,22419*,-4.0,-2.0,?,0.1
O=C(c1cccs1)n1nc(-c2ccc(Cl)cc2)nc1NCc1ccco1,6121,4.3,5.1,-0.3,-10.4
CC(=O)C1C(c2ccncc2)NC(=O)NC1(O)C(F)(F)F (stereo not drawn),22926*,-0.8,-5.9,0.6,0.3
COc1ccc(CC(=O)n2nc(-c3ccc(Cl)cc3)nc2NCc2ccco2)cc1,24639*,-5.3,0.7,?,-5.6
C/C(=N\NC(=O)c1ccc(Cl)c(Cl)c1)c1ccccn1,3592,-3.5,39.1,11.1,37.4*
O=C(COC(=O)c1ccc(Cl)c([N+](=O)[O-])c1)NC1CCCC1,4070,-1.4,-3.8,-2.0,-2.3
CC(C)c1ccc(NC(=O)Nc2nc(C(N)c3ccccc3Cl)cs2)cc1 (stereo not drawn),3546,-5.5,nt,-0.3,-10.5
CCCS(=O)(=O)N1CCN(c2ccccn2)CC1,5771,-11.1,2.4,-0.3,7.1
CN(C(=O)CSc1nnc(N)s1)C1CCCCC1,5521,1.0,-0.3,-0.4,3.6
